Screening results deposited in PubChem BioAssay by several laboratories.
In the library only some 2.7% were active in any assay of this set; here they are far more common.
eIF4E 4G PPI – eIF4E–eIF4G protein interaction inhibitors, primary screen, biochemical, uHTS, TR-FRET, eIF4GI fragment | TR-FRET eIF4E-eIF4GI(517-606) binding, 2 h | inhibition, % at 21.7 µM | 0.37% of 220,000 active;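 active = inhibition above about 30%, limit read from the data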;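 also: 0% = full FRET control wells and 100% = background wells lacking eIF4GI fragment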
14-3-3 Bad PPI – inhibitors of 14-3-3 zeta/Bad binding, primary screen, biochemical, TR-FRET, bovine 14-3-3 zeta. TR-FRET 14-3-3zeta/Dy647-pBad peptide displacement, 1 h. inhibition, % at 21.7 µM. 0.71% of 220,000 active. AID 781, 2007;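 active = inhibition above about 70%, limit read from the data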;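 also: 0% = full 14-3-3 plus peptide FRET controls and 100% = background without 14-3-3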
Target sequence (P63103 whole entry, looked up): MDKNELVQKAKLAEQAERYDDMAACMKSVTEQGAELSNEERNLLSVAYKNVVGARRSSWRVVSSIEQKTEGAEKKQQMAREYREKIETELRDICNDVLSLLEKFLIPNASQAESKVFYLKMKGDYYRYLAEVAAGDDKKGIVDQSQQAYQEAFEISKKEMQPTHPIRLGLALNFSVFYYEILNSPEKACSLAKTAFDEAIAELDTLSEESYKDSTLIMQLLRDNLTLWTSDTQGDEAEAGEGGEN
Bim-Mcl-1 – inhibitors of Bim peptide binding to Mcl-1, primary screen, biochemical, bead-based flow cytometry, multiplex | inhibition, % at 10 µM | Bim peptide-Mcl-1 binding | AID 1009, 2008 | 0.1% of 190,000 active | Induced myeloid leukemia cell differentiation protein Mcl-1 (Homo sapiens), Q07820; in the data active = inhibition above about 40%;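 also: 0% = no compound tracer wells and 100% = peptide blocker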
Target sequence (Q07820 whole entry, looked up): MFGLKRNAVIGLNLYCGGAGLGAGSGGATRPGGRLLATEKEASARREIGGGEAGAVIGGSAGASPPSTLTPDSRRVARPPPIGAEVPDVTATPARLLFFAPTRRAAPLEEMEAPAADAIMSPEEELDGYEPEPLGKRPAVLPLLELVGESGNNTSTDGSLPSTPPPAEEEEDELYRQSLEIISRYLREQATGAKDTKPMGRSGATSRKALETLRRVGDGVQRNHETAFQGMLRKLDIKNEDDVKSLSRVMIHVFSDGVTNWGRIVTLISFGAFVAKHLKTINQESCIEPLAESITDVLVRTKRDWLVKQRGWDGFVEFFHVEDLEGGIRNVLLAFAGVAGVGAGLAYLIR
Pf gamet viab – late stage P. falciparum gametocyte viability inhibitors, primary screen, ATP luminescence, HTS | P. falciparum stage V gametocytes, 24 h | inhibition, % at 10.9 µM | 0.065% of 150,000 active | AID 743093, 2013;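 active = inhibition above the mean plus 3 SD of compounds within the control limits, set per campaign, cut at about 38% in these data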;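 also: 0% = DMSO wells and 100% = medium only without gametocytes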
Mcl1 Bid PPI – Mcl-1/Bid binding inhibitors, primary screen, biochemical, TR-FRET, 1536-well. Induced myeloid leukemia cell differentiation protein Mcl-1 (Homo sapiens), Q07820. TR-FRET Mcl-1/Bid-Dy647 peptide binding. inhibition, % at 21.7 µM. 0.97% of 220,000 active;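 active = compounds that cut the binding signal by more than half at the single screening dose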;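 also: His-tagged Mcl-1 with europium anti-His antibody binding Bid BH3 peptide; 0% = Mcl-1 plus peptide wells and 100% = peptide-only wells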
Mcl1-Noxa inh – Mcl-1/Noxa binding inhibitors, primary screen, biochemical, TR-FRET, 1536-well; Induced myeloid leukemia cell differentiation protein Mcl-1 (Homo sapiens), Q07820; TR-FRET Mcl-1/Noxa peptide binding, 2 h; inhibition, % at 21.7 µM; 1.5% of 220,000 active;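 active = compounds that cut the protein-peptide binding signal by more than 50% relative to plate controls in a single-dose test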;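 also: His-tagged Mcl-1 with rhodamine Noxa BH3 peptide and terbium anti-His antibody; 0% = Mcl-1 plus Noxa peptide wells and 100% = peptide-only wells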
Numbers without * were called inactive; / = no result shown; [ ] = dose if it differs, or a comment.

SMILES | eIF4E 4G PPI | 14-3-3 Bad PPI | Bim-Mcl-1 | Pf gamet viab | Mcl1 Bid PPI | Mcl1-Noxa inh
O=C(Nc1cccc(S(=O)(=O)NC2=NCCCCC2)c1)c1cc(-c2ccco2)nc2ccccc12 | 35.3* | 40.9 | / | -5.6 | 12.2 | 97.1*
CCc1nc(NC(C)C)c2oc3ccccc3c2n1 | 1.9 | 75.6* | -3.0 | / | 43.0 | 11.1
CCOC(=O)c1cccc(NC(=O)/C=C/c2cccc([N+](=O)[O-])c2)c1 | 5.9 | 4.7 | -1.0 | 1.2 | 0.8 | -9.4
Cc1ccc(C(=O)N[C@H](C(=O)OCc2nnc(-c3ccccc3)o2)C(C)C)cc1 | -3.4 | -4.3 | / | 9.6 | -10.8 | -14.6
CCC1CCC(NC2CCCCNC2=O)CC1 (configuration not stated) | -0.2 | -0.8 | -1.0 | 9.0 | -2.0 | 13.4
CCn1c(=O)c2c3c(sc2n2c(=S)[nH]nc12)CCC3 | 51.9* | 11.8 | 3.0 | / | 8.9 | 4.2
O=C(Nc1nc2ccccc2[nH]1)c1ccc(Cl)c([N+](=O)[O-])c1 | 5.8 | 35.2 | 0.0 | 1.3 | 8.9 | 81.9*
CC(C)N=c1scc(-c2cccs2)n1/N=C/c1ccc(O)c(O)c1O | 11.8 | -19.8 | -3.0 | -10.5 | -94.0 | 51.5*
CC(C)(NC(=O)c1cc(Cl)c2ccccc2c1O)C(=O)O | 1.3 | 4.8 | / | / | -3.8 | 23.1
CC(C)CC1NC(=O)N(CC(=O)N2c3ccccc3NC(=O)C2(C)C)C1=O (configuration not stated) | 0.0 | -10.0 | 0.0 | 9.5 | -28.8 | 82.4*
O=C(Nc1cccc([N+](=O)[O-])c1)c1cccc(C(=O)Nc2cccc([N+](=O)[O-])c2)c1 | 35.2* | 60.7 | / | / | 52.9* | 61.5*
C(=N\c1nc2ccccc2n1Cc1ccccc1)/c1cccs1 | -8.4 | -3.4 | -1.0 | / | 50.7* | 20.1
N#C/C(=C\c1ccc(/C=C(/C#N)c2nn(CCO)c(N)c2C#N)cc1)c1nn(CCO)c(N)c1C#N | 5.3 | 11.2 | 0.0 | 11.5 | 61.7* | 57.5*
Cc1ccc(C)c2c3c([nH]c12)-c1nonc1CC3 | -2.4 | -10.3 | 1.0 | / | 2.0 | 4.3
COc1cc(/C=N/n2cnc3c(sc4nc(C)cc(C)c43)c2=O)ccc1O | -3.0 | 44.0 | / | / | 15.0 | -10.9
Cc1ccc(/C=N/NC(=O)Cc2ccc(Cl)cc2)c(O)c1 | / | / | / | -18.4 | / | /
Cc1cc(C)cc(-n2cccc2/C=C2/C(=N)N3C(=NC2=O)SN=C3S(C)(=O)=O)c1 | 12.6 | -1.8 | 3.0 | 1.9 | -12.0 | 34.4
Cc1c(C(=O)Nc2ccc(F)cc2)cn2c(nc3ccccc32)c1C#N | 1.8 | 12.1 | / | 8.5 | -52.3 | -5.6
c1coc(CN(Cc2ccco2)c2ncnc3c2oc2ccccc23)c1 | 6.6 | 67.7 | 1.0 | / | 17.9 | 38.8
COc1ccc(O)c(/C=N/n2c(-c3ccco3)csc2=Nc2cccnc2)c1 | -0.1 | -1.6 | 6.0 | 53.0* | -22.2 | 24.6
O=C(Nc1nccs1)c1ccc(-c2ccc([N+](=O)[O-])cc2)o1 | 11.8 | 52.1 | 1.0 | 12.8 | 26.1 | 65.5*
CN(c1ccccc1)S(=O)(=O)c1cccc(Cl)c1Cl | -8.0 | -3.8 | / | -2.5 | -11.1 | -20.3
c1ccc(Nc2cccc(Nc3ccccc3)n2)cc1 | 4.4 | -6.4 | 32.0 | -8.1 | -21.1 | 71.5*
COc1ccc(CC(=O)OC(C)CN2CCCCC2)cc1 (configuration not stated) | -3.3 | -0.3 | 0.0 | / | -19.3 | 5.7
O=C(Cc1cccs1)Nc1nnc(CCc2ccccc2)s1 | 4.6 | 4.9 | 2.0 | -0.7 | -0.3 | 9.7
SMILES | eIF4E 4G PPI | 14-3-3 Bad PPI | Bim-Mcl-1 | Pf gamet viab | Mcl1 Bid PPI | Mcl1-Noxa inh
c1cc(Nc2cccc3nccnc23)c2nccnc2c1 | -2.8 | 0.0 | 2.0 | -17.7 | -16.5 | 20.5
C/C(=N\NC(=O)c1cc2ccccc2cc1O)c1cc2ccccc2o1 | 1.4 | -11.0 | / | 2.4 | -32.3 | 10.3
CCOC(=O)c1cc2c(ccn2C)n1CC(=O)N1CCN(c2ccccc2OC)CC1 | -5.3 | -10.9 | -3.0 | / | -30.9 | 11.9
Cc1ccc(S(=O)(=O)Nc2cc(C(=O)Nc3cc(C)cc(C)c3)ccc2Cl)cc1 | -1.3 | -0.1 | -9.0 | 14.9 | 7.5 | 13.3
O=C(Nc1nc(-c2cccnc2)cs1)c1cccc([N+](=O)[O-])c1 | 9.2 | 79.2* | -2.0 | 0.1 | 26.5 | 63.1*
Cc1ccc(-n2cccc2/C=C2/C(=N)N3C(=NC2=O)SN=C3S(C)(=O)=O)cc1 | 23.7 | 9.7 | -1.0 | -1.0 | -17.4 | 98.3*
Cc1ccc(Nc2cc(-n3nc(C)cc3C)ncn2)c(C)c1 | -5.5 | -0.5 | 5.0 | / | -13.9 | 56.4*
CN1CCN(c2ccc(CNS(=O)(=O)c3ccc(Cl)cc3)cc2)CC1 | -0.5 | -3.1 | / | 5.1 | -10.1 | 24.4
O=C(Nc1nc2ccccc2[nH]1)c1ccccc1[N+](=O)[O-] | -3.2 | -1.4 | 2.0 | -14.3 | -21.9 | -7.8
COc1cccc(NC(=O)c2cc3ccccc3o/c2=N\O)c1 | / | / | / | 6.8 | / | /
O=C(CSc1nnc(-c2ccco2)o1)c1ccc([N+](=O)[O-])cc1 | 92.8* | -5.0 | / | 0.9 | -44.3 | 11.2
Cc1ccc(C(=O)Cn2nc(C(=O)O)c3ccccc3c2=O)cc1C | 0.1 | 1.5 | / | -22.9 | -9.7 | -12.8
Cc1ccnc(NC(=O)Cc2ccc(F)cc2)n1 | 85.0* | 5.7 | / | -6.7 | -16.3 | -8.7
N#Cc1c2nc3ccccc3nc2n2cc(NC(=O)c3ccc(F)cc3)ccc12 | 16.1 | 78.0*[fluorescence artefact?] | 12.0 | 0.8 | 86.0* | 111.3*
C=CCN1C(=O)CSC1=Nc1cccc(O)c1 | 30.4* | 9.5 | 1.0 | 1.5 | -3.8 | 9.6
COC(=O)c1[nH]c2ccc(Br)cc2c1NC(=O)CN1CCCCC1CCO (configuration not stated) | -19.6 | 90.9* | -3.0 | -2.1 | -49.1 | -1.6
CC(Cc1nnc(N)s1)c1ccccc1 (configuration not stated) | / | / | / | -5.3 | / | /
COc1ccccc1N(C)S(=O)(=O)c1ccc(C(=O)OCC(=O)NCCC2=CCCCC2)cc1 | 8.1 | -5.8 | -1.0 | -26.9 | -19.9 | 11.6
Cc1nc2ccccc2n1/C(=N\S(=O)(=O)c1ccccc1)c1ccccc1 | 4.5 | 1.6 | -5.0 | -0.4 | -7.4 | 11.0
CSc1ccccc1NC(=O)CNCCCN1CCOCC1 | -1.1 | 38.4 | / | 21.6 | 89.1* | 39.1
COC(=O)[C@H](Cc1c[nH]c2ccccc12)NC(=O)Nc1ccccc1OC | -4.5 | -2.6 | / | -18.7 | -9.9 | -3.4
